Results on eleven molecules are retold here after the supplement of paper PMC7801607.

SMILES strings stand for the structures. A value given as a limit tells only on which side of the number the result lay.

One experiment deals with CHO. As to the kind of experiment: % viability of CHO cells (MTT); higher = less toxic. The following applies: 48 h. In outline:
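For 48 h, attached CHO cells (10^6 cells/well, 200 µL, seeded the night before) were kept in fresh medium carrying compound at 2 or 20 µM. A colorimetric tetrazolium (MTT) assay then gave survival as percent viability versus untreated cells.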

A further experiment concerns HepG2-A16-CD81. Nature of the experiment: % inhibition of HepG2 viability (CellTiter-Glo); higher = more toxic. The settings on record: 5 µM. Background: Cellular ATP, detected with luciferase, serves as a proxy for viable cell number.
Experiment [1] relates to Plasmodium falciparum NF54 stage IV/V gametocytes. As to the kind of experiment: % inhibition of gametocyte viability (PrestoBlue); higher = more inhibition. The settings on record: 48 h. In outline:
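Stage IV/V NF54 gametocytes at 2% gametocytaemia and 5% haematocrit (100 µL/well) were treated with compound at 1 or 5 µM and incubated for 48 h at 37 °C under stationary, hypoxic conditions. PrestoBlue (10 µL) was then added for 2 h, and fluorescence at 612 nm was read on 70 µL of transferred supernatant. Percent inhibition of gametocyte viability was normalised to vehicle and kill controls within one run.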

Experiment [2] has as its system Plasmodium falciparum NF54 asexual blood stage. As to the kind of experiment: % inhibition of asexual blood stage proliferation (pLDH); higher = more inhibition. The following applies: 72 h. Summed up: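 Plasmodium falciparum NF54 ring-stage cultures (1% haematocrit, 2% parasitaemia) were incubated with compound at 2 or 20 µM for 72 h at 37 °C under 4% CO2, 3% O2 and 93% N2. Survival was read at 620 nm with the parasite lactate dehydrogenase assay. Results were reported as percent inhibition of asexual proliferation relative to controls.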

Experiment [3] relates to Plasmodium falciparum NF54 stage IV/V gametocytes. As to the kind of experiment: % inhibition of gametocyte viability (ATP bioluminescence); higher = more inhibition. The following applies: 24 h. In outline: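 Stage IV/V NF54 gametocytes from density gradients (30,000 per well, 96-well plates) were incubated with compound at 1 or 5 µM for 24 h at 37 °C. A single run supplied percent inhibition of gametocyte viability, based on ATP measured with Promega BacTiter Glo and normalised to control wells.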

For experiment [4] the test system is unchanged. Nature of the experiment: % inhibition of gametocyte viability (luciferase reporter); higher = more inhibition. The following applies: 48 h. Summed up:
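Percent inhibition came from luminescence and was normalised to controls in a single run. Gametocytes (stage IV/V, NF54-Pfs16-GFP-Luc line, 2% gametocytaemia, 2% haematocrit) were treated with compound at 1 or 5 µM and incubated for 48 h at 37 °C without agitation under hypoxia. Readings used 30 µL lysate with 30 µL Promega luciferin substrate on a GloMax-Multi+ reader, integrating for 10 s.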
For orientation: A reporter such as luciferase makes a cellular process visible.

Experiment [5] concerns Plasmodium berghei ANKA liver stage in HepG2-A16-CD81. As to the kind of experiment: % inhibition of liver stage parasite viability (luciferase); higher = more inhibition. The settings on record: 5 µM; 48 h. On the procedure:
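Single-concentration screen of the MMV Pandemic Response Box. P. falciparum NF54 asexual blood stages: pLDH assay, 72 h at 37 °C, 2 and 20 µM, n=2. Stage IV/V gametocytes (NF54): luciferase reporter (NF54-Pfs16-GFP-Luc, 48 h), ATP bioluminescence (24 h) and PrestoBlue (48 h) at 1 and 5 µM, n=1. P. berghei liver stage (luciferase in HepG2-A16-CD81, 48 h post infection) at 5 µM, n=4. All normalised to DMSO and kill controls as % inhibition.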
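Wherever % inhibition of HepG2 viability (CellTiter-Glo) is given: HepG2-A16-CD81 hepatoma cells plated as in the liver-stage assay but without sporozoites, with DMSO wells as negative and 25 µM puromycin as positive control.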

Regarding `Cc1ccc(NC(=O)c2ccc(CN3CCN(C)CC3)cc2)cc1Nc1nccc(-c2cccnc2)n1`, the figures for the “% viability of CHO cells” value in the experiment on CHO (2 µM) and with CHO (20 µM) were 87.6% and 50.2%, respectively. Besides, the “% inhibition of HepG2 viability” value in the experiment with HepG2-A16-CD81 stood at 6.65%. For the same molecule, the “% inhibition of gametocyte viability” value is below 0% in experiment [1] (1 µM); below 0% in experiment [1] (5 µM); below 0% in experiment [3] (1 µM); below 0% in experiment [3] (5 µM); 0.104% in experiment [4] (1 µM); below 0% in experiment [4] (5 µM). For the same molecule, the “% inhibition of asexual blood stage proliferation” value in experiment [2] (2 µM) was determined as 60.6%; in experiment [2] (20 µM), 98.3%. In addition, the “% inhibition of liver stage parasite viability” value in experiment [5] came to 8.45%.

Turning to `CC(=O)N1CCN(c2ccc(OCC3COC(Cn4ccnc4)(c4ccc(Cl)cc4Cl)O3)cc2)CC1` (configuration not stated), the “% viability of CHO cells” value in the experiment on CHO (2 µM) came out at 105%; in the experiment on CHO (20 µM) it was 60.1%. In addition, the “% inhibition of HepG2 viability” value in the experiment with HepG2-A16-CD81 was 0.653%. Further, the “% inhibition of gametocyte viability” value in experiment [1] (1 µM) was 6.22%; in experiment [1] (5 µM) it was below 0%; in experiment [3] (1 µM) it was below 0%; in experiment [3] (5 µM) it was below 0%; in experiment [4] (1 µM), below 0%; in experiment [4] (5 µM), below 0%. The results for the “% inhibition of asexual blood stage proliferation” value in experiment [2] (2 µM) and in experiment [2] (20 µM) were 2.92% and 64.4%, respectively. In addition, the “% inhibition of liver stage parasite viability” value in experiment [5] worked out at 16.4%.

Take `CC(C)(C)c1cc(CCC(=O)N2CCC2)cc(C(C)(C)C)c1O`: the “% viability of CHO cells” value was found to be 94.2% with CHO (2 µM) and 74.4% in the experiment with CHO (20 µM). Further, the “% inhibition of HepG2 viability” value with HepG2-A16-CD81 came to 0.292%. Also, the “% inhibition of gametocyte viability” value in experiment [1] (1 µM), in experiment [1] (5 µM), in experiment [3] (1 µM), in experiment [3] (5 µM), in experiment [4] (1 µM) and in experiment [4] (5 µM) was below 0% in each case. In addition, the “% inhibition of asexual blood stage proliferation” value in experiment [2] (2 µM) stood at 4.95%; in experiment [2] (20 µM), 69.6%. The “% inhibition of liver stage parasite viability” value in experiment [5] came out at 21.9%.

On to `O=C(CSc1nnc(Br)n1-c1ccc(C2CC2)c2ccccc12)Nc1ccc(C(=O)O)cc1Cl`, for which the “% viability of CHO cells” value was determined as 98.5% with CHO (2 µM) and 61.4% in the experiment with CHO (20 µM). Further, the “% inhibition of HepG2 viability” value in the experiment on HepG2-A16-CD81 is -1.62%. Further, the “% inhibition of gametocyte viability” value in experiment [1] (1 µM) was 15.4%; in experiment [1] (5 µM), 20.5%; in experiment [3] (1 µM), below 0%; in experiment [3] (5 µM) it was below 0%; in experiment [4] (1 µM), below 0%; in experiment [4] (5 µM), below 0%. Besides, the “% inhibition of asexual blood stage proliferation” value came to 3.71% in experiment [2] (2 µM) and 46.7% in experiment [2] (20 µM). Further, the “% inhibition of liver stage parasite viability” value in experiment [5] is 27.6%.

Take `CC[C@H](CO)Nc1nc(NCc2ccccc2)c2ncn(C(C)C)c2n1`: the “% viability of CHO cells” value in the experiment on CHO (2 µM) turned out to be 157%; with CHO (20 µM), 60.7%. Further, the “% inhibition of HepG2 viability” value with HepG2-A16-CD81 was 10.6%. Further, the “% inhibition of gametocyte viability” value is below 0% in experiment [1] (1 µM); below 0% in experiment [1] (5 µM); 1.02% in experiment [3] (1 µM); below 0% in experiment [3] (5 µM); 6.71% in experiment [4] (1 µM); below 0% in experiment [4] (5 µM). For the same molecule, the “% inhibition of asexual blood stage proliferation” value was -11.2% in experiment [2] (2 µM) and 88% in experiment [2] (20 µM). Besides, in experiment [5], the “% inhibition of liver stage parasite viability” value turned out to be 26.6%.

As to `Cc1cc(C)n2nc(C(=O)NS(=O)(=O)c3c(C)cccc3OC(F)(F)F)nc2n1`, the entries for the “% viability of CHO cells” value in the experiment on CHO (2 µM) and with CHO (20 µM) were 110% and 122%, respectively. Moreover, the “% inhibition of HepG2 viability” value in the experiment on HepG2-A16-CD81 worked out at 8.44%. For the same molecule, the “% inhibition of gametocyte viability” value in experiment [1] (1 µM) was 33.8%; in experiment [1] (5 µM), 85.1%; in experiment [3] (1 µM) it was below 0%; in experiment [3] (5 µM), below 0%; in experiment [4] (1 µM), 14.1%; in experiment [4] (5 µM), 14.2%. The results for the “% inhibition of asexual blood stage proliferation” value in experiment [2] (2 µM) and in experiment [2] (20 µM) were 33.6% and 59.9%, respectively. The “% inhibition of liver stage parasite viability” value in experiment [5] is 37%.

`C=C[C@]1(C)C[C@@H](OC(=O)CS[C@@H]2C[C@H]3CC[C@@H](C2)N3C)[C@]2(C)[C@H](C)CC[C@]3(CCC(=O)[C@H]32)[C@@H](C)[C@@H]1O`: the figures for the “% viability of CHO cells” value with CHO (2 µM) and in the experiment with CHO (20 µM) were 77.8% and 48.9%, respectively. In addition, the “% inhibition of HepG2 viability” value in the experiment with HepG2-A16-CD81 came to 7.56%. The “% inhibition of gametocyte viability” value in experiment [1] (1 µM) was below 0%; in experiment [1] (5 µM), 2.51%; in experiment [3] (1 µM), 1.57%; in experiment [3] (5 µM) it was 7.83%; in experiment [4] (1 µM), below 0%; in experiment [4] (5 µM), below 0%. Moreover, the “% inhibition of asexual blood stage proliferation” value worked out at 68.8% in experiment [2] (2 µM) and 104% in experiment [2] (20 µM). Also, in experiment [5], the “% inhibition of liver stage parasite viability” value is 53%.

On to `O=C1NC(=O)C(Br)=C1Br`, for which the “% viability of CHO cells” value in the experiment on CHO (2 µM) is 118%; in the experiment with CHO (20 µM) it was 103%. Further, the “% inhibition of HepG2 viability” value in the experiment with HepG2-A16-CD81 amounted to 5.44%. Moreover, the “% inhibition of gametocyte viability” value is 13.6% in experiment [1] (1 µM); below 0% in experiment [1] (5 µM); 0.158% in experiment [3] (1 µM); below 0% in experiment [3] (5 µM); below 0% in experiment [4] (1 µM); 11.4% in experiment [4] (5 µM). For the same molecule, the “% inhibition of asexual blood stage proliferation” value in experiment [2] (2 µM) was 42.2%; in experiment [2] (20 µM) it was 102%. For the same molecule, the “% inhibition of liver stage parasite viability” value in experiment [5] was 35.8%.

For the molecule `O=C1c2cccc3cccc(c23)C(=O)N1CC1CO1` (configuration not stated), the results for the “% viability of CHO cells” value with CHO (2 µM) and in the experiment with CHO (20 µM) were 107% and 108%, respectively. The “% inhibition of HepG2 viability” value with HepG2-A16-CD81 was -6.3%. In addition, the “% inhibition of gametocyte viability” value in experiment [1] (1 µM) was 7.65%; in experiment [1] (5 µM), 8.86%; in experiment [3] (1 µM), below 0%; in experiment [3] (5 µM), below 0%; in experiment [4] (1 µM), below 0%; in experiment [4] (5 µM), 3.81%. Further, the “% inhibition of asexual blood stage proliferation” value in experiment [2] (2 µM) was 22%; in experiment [2] (20 µM), 66.9%. Besides, the “% inhibition of liver stage parasite viability” value in experiment [5] is 14.1%.

With `CC[C@@H]1C(=O)OC[C@@H]1Cc1cncn1C`, the results for the “% viability of CHO cells” value with CHO (2 µM) and in the experiment on CHO (20 µM) were 111% and 110%, respectively. For the same molecule, the “% inhibition of HepG2 viability” value in the experiment with HepG2-A16-CD81 was -1.73%. For the same molecule, the “% inhibition of gametocyte viability” value in experiment [1] (1 µM) was below 0%; in experiment [1] (5 µM), below 0%; in experiment [3] (1 µM), below 0%; in experiment [3] (5 µM) it was below 0%; in experiment [4] (1 µM) it was below 0%; in experiment [4] (5 µM), 10.7%. Besides, the figures for the “% inhibition of asexual blood stage proliferation” value in experiment [2] (2 µM) and in experiment [2] (20 µM) were 5.57% and 14.4%, respectively. Further, the “% inhibition of liver stage parasite viability” value in experiment [5] was -7.29%.

As to `[N-]=[N+]=N[C@H]1C[C@H](n2ccc(=O)[nH]c2=O)O[C@@H]1CO`, the “% viability of CHO cells” value in the experiment with CHO (2 µM) is 109%; in the experiment on CHO (20 µM) it was 102%. Moreover, in the experiment on HepG2-A16-CD81, the “% inhibition of HepG2 viability” value is -1.43%. The “% inhibition of gametocyte viability” value in experiment [1] (1 µM) is 6.88%; in experiment [1] (5 µM), 16.8%; in experiment [3] (1 µM) it was 3%; in experiment [3] (5 µM) it was below 0%; in experiment [4] (1 µM), 11.1%; in experiment [4] (5 µM) it was below 0%. Also, the “% inhibition of asexual blood stage proliferation” value in experiment [2] (2 µM) was -15.7%; in experiment [2] (20 µM), 43.2%. Moreover, the “% inhibition of liver stage parasite viability” value in experiment [5] was -3.95%.
